# Measles CPE: compounds protecting cells from measles virus cytopathic effect, primary screen, measles RdRp inhibitor project, single point, MLSMR library, absorbance | Measles virus-infected cells, CPE protection | protection (pct of control), % at 4 µM | actives 1.5% (n = 140,000) | AID 841, 2007; in the data active means protection mostly above about 24%, no sharp cut-off; inactive means mostly below about 26%
# PostGolgi ctrl: growth inhibition of yeast control strain, primary screen, counter-screen for post-Golgi transport modulator project; AID 738, 2007; actives 5% (n = 98,000); inhibition, % at 10 µM; efflux-deficient yeast background strain, growth absorbance A615, 16 h
# MT1-MMP txn act: MT1-MMP promoter reporter activation – cell-based, luciferase luminescence, primary screen | HT1080 MT1-MMP promoter luciferase reporter, overnight; active compounds read high | activation factor at 10 µM | actives 0.16% (n = 86,000) | AID 750, 2007;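 active means activation factor of at least 2 for MT1-MMP transcription at 10 µM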
# PostGolgi yeast: phenotypic screen on post-Golgi transport, primary screen | post-Golgi transport phenotypic cell assay | inhibition, % at 10 µM | actives 0.9% (n = 98,000) | AID 739, 2007;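 further: yeast cells grown in 1536-well plates; yeast grown about 18 h at 30C before absorbance read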
# Hits are given with their value; 0 = inactive; - = no result given. Rows were chosen to be rich in hits. Some 5.3% of all compounds tested hit in one or more screens of this group. Unless noted, no stated cut-off is given here; in the data, active means inhibition above about 30%; inactive means the rest.
SMILES,Measles CPE,PostGolgi ctrl,MT1-MMP txn act,PostGolgi yeast
CC1=C(C(=O)OCc2ccccc2)C(c2ccc3c(c2)OCO3)NC(=O)N1CCCC(=O)O (centres undefined),-,-,0,-
CC(=O)Nc1cccc(Oc2nc(C)cc(C)c2C#N)c1,0,32,0,0
COc1ccc(N2C(=O)CSC23C(=O)N2c4c(cccc43)C(C)=CC2(C)C)cc1 (centres undefined),0,32,0,0
O=C(c1cc2ccccc2oc1=O)N(Cc1ccccc1)Cc1ccc2c(c1)OCO2,0,-,2.5,-
CNC(=O)c1cc2cccc(OC)c2oc1=O,0,0,0,0
Cc1ccc2nc3c(cc2c1)CN(Cc1ccco1)C(=NCC1CCCO1)S3 (centres undefined),0,43,0,0
CCC(=O)N1CCCc2cc(S(=O)(=O)N3CCCc4ccccc43)ccc21,0,35,0,0
CCOC(=O)CCN(Cc1sccc1C)S(=O)(=O)c1ccc(F)cc1,0,0,0,0
Cc1ccc(Cn2c(=O)n(Cc3ccco3)c(=O)c3ccccc32)cc1,0,0,0,0
COC(=O)c1ccc(C(NC(=O)OCc2ccccc2)/C(C)=C/[C@@H](C)C(=O)NCCO)cc1 (some centres undefined),-,-,0,-
Cc1ccc(/C=C/C(=O)NC2CCCCCCC2)o1,0,-,-,-
CCS(=O)(=O)N1CCN(C2CCC(c3ccccc3)CC2)CC1 (centres undefined),0,0,0,0
COC(=O)c1ccc(Cl)c(NC(=O)CN2CCN(Cc3ccccc3)CC2)c1,36,0,0,0
O=C(c1ccco1)N(Cc1ccc([N+](=O)[O-])cc1)c1ccc(Cl)cc1,0,40,-,0
CCOc1ccc(-n2c(O)c(/C=N/NC(=O)C3COc4ccccc4O3)c3ccccc3c2=O)cc1 (centres undefined),0,-,-,-
CNc1nc(-c2ccccc2)nc(-c2ccccc2)c1C#N,61.1,0,-,0
Nc1ccc(Cc2nc3c(ccc4ccccc43)[nH]2)cc1,57.6,0,-,0
N#Cc1cn(CCOc2ccccc2F)c2ccccc12,0,58,0,0
N#Cc1c(C(F)(F)F)cc(-c2ccccc2)nc1SCc1nc(N)nc(N2CCOCC2)n1,0,45,0,0
Cc1cccc(C)c1NC(=O)N1C(C(=O)O)CSC1C(=O)O (centres undefined),0,0,-,0
CCCn1c(N)c(C(=O)CSc2nc(C)cs2)c(=O)n(C)c1=O,0,0,0,35.4
Cc1ccc(OCC(O)CN2CCN(Cc3ccc4c(c3)OCO4)CC2)c(C)c1 (centres undefined),0,0,0,100.5
CCCS(=O)(=O)N1CCN(S(=O)(=O)c2ccccc2)CC1,0,0,0,0
CCCC(=O)Nc1nc(C)c(-c2csc(Nc3ccc(Cl)cc3)n2)s1,0,56,-,0
CCN(CC)C(=O)C1CCCN(c2ccc([N+](=O)[O-])cc2/C=N/NC(=O)c2cccc([N+](=O)[O-])c2)C1 (centres undefined),0,0,-,0
SMILES,Measles CPE,PostGolgi ctrl,MT1-MMP txn act,PostGolgi yeast
O=C(/C=C/c1ccco1)c1ccc(NC(=O)C23CC4CC(CC(C4)C2)C3)cc1,0,-,-,-
CCOC(=O)COc1cc2c(C(=O)OCC)c(C)oc2cc1Br,0,0,0,0
CCn1c(O)c(C=Nc2ccccc2)n(-c2ccccc2)c1=S,0,0,0,0
O=C(Cn1c(NCCO)nc2ccccc21)NCCc1ccccc1,0,38,0,0
O=c1[nH]cnc2c1sc1nc(-c3ccccc3)c3c(c12)CCCC3,0,-,-,-
O=C(c1cc2ccccc2oc1=O)N(Cc1ccco1)Cc1cccs1,0,49,0,0
CCOc1ccccc1-c1nn2c(Cc3ccccc3)nnc2s1,0,78,0,0
Cc1cccc(NS(=O)(=O)c2cc(C(=O)N3CCc4ccccc4C3)ccc2Cl)c1C,0,74,-,97
OC(Cn1cncn1)(c1ccccc1)c1ccccc1,0,91,0,103
O=[N+]([O-])/C=C/c1cn(Cc2ccc(Cl)cc2)c2ccccc12,0,-,-,-
CO/N=C(\Cn1ncc(NC2CCCCC2)c(Br)c1=O)c1ccc(Cl)cc1,0,75.5,-,0
CS(=O)(=O)N(CC(=O)Nc1ccccc1Sc1ccccc1)c1cccc(Br)c1,0,41.3,-,0
Cc1c(-c2ccccc2)nc(N)c(C#N)c1-c1ccco1,0,0,0,0
Cc1nc(-c2ccccc2)sc1-c1nc(-c2cccnc2)ncc1S(=O)(=O)c1ccccc1,0,32,-,0
CCOc1ccccc1OCCCOc1ccc(C)cc1Cl,0,0,-,0
Cc1cc(C)n(CC2CC(=O)N(c3ccc(C)c(Cl)c3)C2=O)n1 (centres undefined),0,-,0,-
Cc1cc(C)n2nc(SCc3nnc(SCc4ccccc4C)s3)nc2n1,0,0,-,0
Cc1c(C(=O)N2CCN(c3ccccc3F)CC2)sc2nc(-c3ccccc3)cn12,0,35,0,0
Cc1[nH]c2ccccc2c1/C=N/NC(=O)C1CC1(c1ccccc1)c1ccccc1 (centres undefined),0,-,-,-
CCOc1ccc(/C=N/OCC(=O)NCc2ccc3c(c2)OCO3)cc1OC,0,-,-,-
C=CCn1c(=O)c2c3c(sc2n2c(Nc4ccccc4)nnc12)CCCC3,0,0,0,0
CCOc1ccc(NS(=O)(=O)c2ccc(NC(=O)[C@@H]3CCCC[C@@H]3C(=O)O)cc2)cc1,0,-,-,-
COc1ccc(OC)c(C(=O)CSc2nnc(Cc3cccs3)n2CCc2ccccc2)c1,0,0,0,0
N=c1nc(N)nc2n1NC(c1ccc(F)cc1)=CS2,0,0,0,99
CCCOC(=O)C1=C(C)NC2=C(C(=O)C(C(=O)OC)C(C)C2)C1c1ccc(N(CC)CC)cc1 (centres undefined),0,0,0,0
SMILES,Measles CPE,PostGolgi ctrl,MT1-MMP txn act,PostGolgi yeast
O=S(=O)(c1ccc(F)cc1)N1CCC(N2CCCCCC2)CC1,0,0,0,0
Cc1ccccc1Cn1ccc(NC(=O)c2cnn3c2NC(c2ccccc2)CC3C(F)(F)F)n1 (centres undefined),0,37,0,0
CCCC(C)NC(=O)COc1ccc(Sc2ccc(OCC(=O)NC(C)CCC)cc2)cc1 (centres undefined),0,-,-,-
CCOc1ccc(OCc2ccc(C(=O)NCC3CCCO3)o2)cc1 (centres undefined),0,0,0,0
C[C@H]1C2=C3[C@@H](C[C@H]4C(=O)N(c5ccccc5)C(=O)[C@H]4[C@H]3[C@@]3(Cc4ccccc4)C(=NCCc4c[nH]c5ccccc45)OC(=O)N3C2=O)[C@H]2C(=O)N(c3ccccc3)C(=O)[C@H]21,-,-,0,-
N#Cc1c(N2CCN(C(=O)c3ccco3)CC2)nc(-c2ccccc2)c2c1CCCC2,0,0,0,52
C=CCc1cc(OC)ccc1OCC(O)CN1CCN(c2ccc(OC)cc2)CC1 (centres undefined),0,45,0,0
O=C(C1CCC1)N1CCc2cc(S(=O)(=O)NCCN3CCN(c4ccccc4F)CC3)ccc21,0,38,0,0
COc1cc(Br)cc(CN2CCN(C/C=C/c3ccccc3)CC2)c1O,-,0,0,0
O=C(NCc1ccccc1)C(=O)NCC1OCCN1S(=O)(=O)c1cccs1 (centres undefined),36,-,-,-
COc1cccc(C(=O)/C=C/Nc2ccc(S(=O)(=O)Nc3cccc(C(C)=O)c3)cc2)c1,0,42.5,-,0
COc1ccc(O)c(CN2CCN(C/C=C/c3ccccc3)CC2)c1,0,34.0,0,41.5
COc1ccccc1NC(=O)N(Cc1ccccc1)c1ccccn1,0,45,0,0
COc1cc(NC(=S)NCCCN2CCOCC2)cc(OC)c1,0,-,-,-

# Compound activity: PubChem, several laboratories
